Consider 40 sequences from the OligoGym collection.
Also: reference of the scale not given here.

The first assay concerns the target KDELR1. Nature of the assay: pooled miR-30 sensor sort-seq; sequence = guide strand. The note with it: shRNA.
Take ATCGTAAGTAGCTTTGAACTTG: the sensor-assay potency score (higher = more potent) was -0.446.
Same read-out and setting: for TAGGACTTTGGTGATATAGAGG the value was -1.32; for TTGAAGAGATAGAGCGTGCGGT, -0.25; for TTGCTCACCATGAACAGCTGCG, -0.0886.
The same measure, in the same setting: with TAAGTAGCTTTGAACTTGCTAT the figure was -0.0372.

For another assay, the target named is KDM2B. Described as above. The note with it: shRNA.
TTTGGCATCGTTCCACACGGTC yielded a sensor-assay potency score (higher = more potent) of -1.07.
In turn, TTGGAGATATTGGTCCAGCTGA displayed a sensor-assay potency score (higher = more potent) of -0.912.
Turning to TTCTTTGCCAGGTTTGAGCCGC, the sensor-assay potency score (higher = more potent) was -0.547.
Turning to TTCTTGGAGATATTGGTCCAGC, the sensor-assay potency score (higher = more potent) is -0.935.
Same read-out and setting: with TAAACTTGCCTTCCTCCTCTTC the figure was -0.422.
On the same count and under the same terms, for TTGTCCATCTGACCTGGCCTGT the value was -0.884; for TATCGCTGGCGGTCAATCGGGC, -0.118.
For the sequence TTCGAGTGCTCATCCGACCTGC, the sensor-assay potency score (higher = more potent) was found to be 0.201.
Same read-out and setting: with TTACACTTCGGACACTCCCAGC the figure was -1.12; with TATCTCTCCAGGACATACCAGC, -0.897.
In the case of TTCTTTGCCAGGTTTGAGCTGC, the sensor-assay potency score (higher = more potent) is -0.103.
Consider TGGTTGAACAGCTTCTCCCTTG, for which the sensor-assay potency score (higher = more potent) was -0.428.

In the next assay the target is KDR. The description is as above. The note with it: shRNA.
The sequence TAATTTGGTTCTGTCTTCCAAA returned a sensor-assay potency score (higher = more potent) of -0.462.
Sequence TTGCACTCCAATCTCTATCAGC displayed a sensor-assay potency score (higher = more potent) of -0.492.
As to TTCTTCTACATCACTGAGGGAC, the sensor-assay potency score (higher = more potent) was -0.165.
TTCTTCTTGGTCATCAGCCCAC showed a sensor-assay potency score (higher = more potent) of -0.727.
TTGACTGCTACTGTCCTGCAAG came in with a sensor-assay potency score (higher = more potent) of -0.615.
Still for that read-out and setting: with TTGCTGTCTTGTCAATTCCAAA the figure was -1.68; with TGTCTTTTCTTGGTCTTCCTGT, 0.316.
The same measure, in the same setting: for TTTTGCTTCACAGAAGACCATG the value was -1.02; for TAATAGACTGGTAACTTTCATC, -0.621; for TAGCTGATCATGTAGCTGGGAA, -0.114.
Same read-out and setting: for TAGACTGGTAACTTTCATCATT the value was -0.75; for ATTTTGACTGCTACTGTCCTGC, 0.0399.

For a further assay, the target named is KHDRBS3. The description is as above. The note with it: shRNA.
As for TTGAGATGGAAGTACTTCGCTT, the sensor-assay potency score (higher = more potent) was -0.344.
Sequence TAAGTCTCTTGTGTCGGGGGTG yielded a sensor-assay potency score (higher = more potent) of -0.204.
The same measure, in the same setting: for TTCTATTTCTTGGTTCACCAGG the value was -0.397.
With TTGAGTTAGTCCACTCTTCTTG, the sensor-assay potency score (higher = more potent) stood at 0.078.
With TACTACAACTCCAACTGGCCGG, the sensor-assay potency score (higher = more potent) was -0.46.
On the same count and under the same terms, with TTGTGTCTTGAGTTAGTCCACT the figure was -0.733; with TTCTTCTTGTAAACGCTTCAGA, -0.501; with TAGTCCACTCTTCTTGCCCGTA, -0.553.
TGGTACTACAACTCCAACTGGC returned a sensor-assay potency score (higher = more potent) of -0.54.
The same measure, in the same setting: with TAACACTTTCTGTCCCAGCTTC the figure was 0.341; with TTGCTGTCCTCGCTGAAGGTGC, -1.17.
